The list is not random: actives were taken first. Their share in the collection is about 10%.
RORgamma inh = ROR gamma (mouse) transcription inhibition; P51450; Drosophila S2 Gal4-RORgamma UAS-luciferase reporter, 20 h; hit rate 5.4% among 310,000; Potency, µM (top dose mostly 53.6 µM), inactives show at the top dose activity change, negative = inhibition, usual class: inhibitors; note: % is set by controls: 0 for no effect and ±100 for the full control effect; nearly all actives have a fitted effect of over 60% in size
Target sequence (P51450 whole entry, looked up, the tested form may be a part): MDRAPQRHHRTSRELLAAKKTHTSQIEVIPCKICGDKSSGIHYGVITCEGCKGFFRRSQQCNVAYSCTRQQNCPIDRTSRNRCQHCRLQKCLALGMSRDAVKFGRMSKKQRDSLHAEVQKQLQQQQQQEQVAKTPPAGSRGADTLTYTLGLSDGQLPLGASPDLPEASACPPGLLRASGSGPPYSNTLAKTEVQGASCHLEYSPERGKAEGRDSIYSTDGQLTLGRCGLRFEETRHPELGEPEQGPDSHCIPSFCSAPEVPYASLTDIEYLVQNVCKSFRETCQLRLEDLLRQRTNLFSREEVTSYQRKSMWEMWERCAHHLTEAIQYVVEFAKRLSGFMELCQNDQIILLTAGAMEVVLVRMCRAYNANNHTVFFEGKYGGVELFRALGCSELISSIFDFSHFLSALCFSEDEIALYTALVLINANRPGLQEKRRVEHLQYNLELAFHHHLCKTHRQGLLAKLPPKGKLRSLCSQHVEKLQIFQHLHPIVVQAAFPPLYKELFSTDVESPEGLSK
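Drosophila Schneider cells stably carrying a metallothionein-driven Gal4 DBD–ROR gamma fusion and a UAS-Photinus luciferase reporter were exposed to compound for 1 hr, then induced with copper sulfate (700 uM final) for 20 hr at ambient temperature before luminescence reading.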
MCF10A rerep = inducers of DNA re-replication in MCF 10A breast cells; MCF 10A DNA re-replication, Hoechst nuclear intensity, 48 h; Potency, µM (highest dose often 46.1 µM), without a hit: top-dose activity, positive = re-replication, hits mostly activators; hit rate 2.9% among 350,000; AID 624296; note: % of control where 0% means no effect; nearly all actives have a fitted effect of over 50% in size
SW480 rereplic = induces DNA re-replication in SW480 colon adenocarcinoma cells; SW480 DNA re-replication, Hoechst DNA content imaging, 48 h; Potency, µM (doses to about 46.1 µM), without a hit: top-dose re-replication activation, usual class: activators; hit rate 1.8% among 340,000; AID 624297; note: % of control where 0% means no effect; nearly all actives have a fitted effect of over 55% in size
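First, 250 cells per well were seeded. Next, compound or vehicle (23 nL) was pinned in, plates sat 48 hr at 37 C. Finally Hoechst was added for 40 min before fluorescence scanning.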
ELG1 DNA repair = blocks ELG1-dependent DNA repair in HEK293T cells; HEK293T ELG1-luciferase reporter, luminescence, 16 h; DNA damage induced by 5-fluorouridine; Potency, µM (series often up to 46.1 µM), without a hit: at the highest dose activity change, negative = inhibition, usual class: inhibitors; hit rate 2.3% among 330,000; note: % is set by controls: 0 for no effect and ±100 for the full control effect; nearly all actives have a fitted effect of over 55% in size
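Luminescence from the luciferase reporter, measured 30 min after ONE-Glo reagent at room temperature, was the read-out. Beforehand, 2,000 cells per well were exposed for 16 hr at 37 °C to 5-fluorouridine together with compound or vehicle.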
VP16 counter = counter-screen for ROR gamma inhibitors: Gal4-VP16 reporter; hit rate 3.5% among 310,000; Potency, µM (doses to about 53.6 µM), inactives show at the top dose activity, negative = inhibition, actives largely listed as inhibitors; Drosophila S2 Gal4-VP16 UAS-luciferase, luminescence, 20 h; AID 2546;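 note: Gal4-VP16 expression switched on by copper sulfate through the metallothionein promoter; % is set by controls: 0 for no effect and ±100 for the full control effect; nearly all actives have a fitted effect of over 50% in size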
* marks the source's active call; other numbers are inactive results; ! = a repeat was not active; [ ] = dose if it differs, or a comment. Calls come from the whole dose curve; as a rule, active = well fitted curve in the direction sought with a large enough effect; inconclusive = small, poorly fitted or top-dose-only effect, or another doubt; inactive = no such curve, though single readings can be large; an effect the other way counts as inactive or inconclusive. Potency is the fitted concentration of half-maximal effect.

What do the screens show for `S=c1[nH]ncn2c1cc1oc3ccccc3c12`?
RORgamma inh: 2.51µM*; MCF10A rerep: -0.4%; SW480 rereplic: 0.6%; ELG1 DNA repair: inconclusive; VP16 counter: -17.8%

Results for O=C(c1cc(S(=O)(=O)N2CCOCC2)ccc1F)N1CCc2ccccc21 ?
MCF10A rerep: inconclusive; SW480 rereplic: -17.3%; ELG1 DNA repair: inconclusive

What do the screens show for `COCCCNC1=C(Cl)C(=O)c2ccccc2C1=O`?
RORgamma inh: -28.2%; MCF10A rerep: inconclusive; SW480 rereplic: 23.7%; ELG1 DNA repair: inconclusive; VP16 counter: -17.5%

What do the screens show for `N=c1sccn1CC(=O)Nc1ccccc1Sc1ccccc1`?
RORgamma inh: 5.9%; MCF10A rerep: -4.1%; SW480 rereplic: 8.1%; ELG1 DNA repair: -13.6%; VP16 counter: 4.0%

What do the screens show for `c1cnc2c(c1)ncc1cscc12`?
RORgamma inh: 5.4%; MCF10A rerep: 8.3%; SW480 rereplic: -1.6%; ELG1 DNA repair: inconclusive; VP16 counter: 2.4%

How did O=C(CSC1CS(=O)(=O)c2cc([N+](=O)[O-])ccc21)NNC(=O)c1ccccc1 (stereo not given) do in these assays?
RORgamma inh: -8.5%; MCF10A rerep: inconclusive; SW480 rereplic: 9.2µM*; ELG1 DNA repair: 0.7%; VP16 counter: -6.0%

What do the screens show for `CCN(CC)CCCNc1nc(-n2nc(C)cc2C)nc2sc3c(c12)CC(C)(C)OC3`?
RORgamma inh: 12.6µM*; MCF10A rerep: 3.8%; SW480 rereplic: inconclusive; ELG1 DNA repair: inconclusive; VP16 counter: inconclusive

Results for NC(=O)C1(N2CCCCC2)CCN(Cc2ccccc2Cl)CC1 ?
RORgamma inh: -22.5%; MCF10A rerep: 16.4µM*; SW480 rereplic: 11.6µM*; ELG1 DNA repair: -6.3%; VP16 counter: 2.5%

What do the screens show for `OC(CNCc1ccc(-c2ccccc2)cc1)c1ccccc1` (stereo not given)?
RORgamma inh: -44.3%; MCF10A rerep: 18.4µM*; SW480 rereplic: 18.4µM*; ELG1 DNA repair: -12.7%; VP16 counter: -10.7%

How did Cc1cc(C)c2c(=O)[nH]c(SCc3ccc([N+](=O)[O-])cc3)nc2n1 do in these assays?
RORgamma inh: -5.7%; MCF10A rerep: -4.0%; SW480 rereplic: -8.0%; ELG1 DNA repair: -5.1%; VP16 counter: -13.0%

How did C(=N\Nc1nc(-c2ccccc2)cs1)/c1ccncc1 do in these assays?
RORgamma inh: 1.9%; MCF10A rerep: -1.0%; SW480 rereplic: -110.3%; ELG1 DNA repair: inconclusive; VP16 counter: 27.7%

How did CCOc1cc(N2CCOCC2)c(OCC)cc1NC(=O)COC(=O)c1ccc([N+](=O)[O-])o1 do in these assays?
MCF10A rerep: -0.3%; SW480 rereplic: 0.5%; ELG1 DNA repair: 7.9%

Results for Cc1cccc(NCC(=O)N/N=C\c2ccc[nH]2)c1 ?
RORgamma inh: 8.91µM*; MCF10A rerep: 18.5%; SW480 rereplic: -4.7%; ELG1 DNA repair: 16.9%; VP16 counter: inconclusive

How did COc1ccc(/C=C2\SC(=S)N(CCC(=O)Nc3ccc(O)cc3)C2=O)cc1 do in these assays?
RORgamma inh: -29.8%; MCF10A rerep: inconclusive; SW480 rereplic: 0.5%; ELG1 DNA repair: 1.6%; VP16 counter: 21.1%

Results for CCc1nc2ccccc2n1CCc1ccccc1 ?
RORgamma inh: 8.91µM*; MCF10A rerep: inconclusive; SW480 rereplic: 3.8%; ELG1 DNA repair: -10.1%; VP16 counter: 2.3%

How did CC(=O)Nc1ccc(NC(=O)C(C)OC(=O)c2ccc(S(=O)(=O)N3CCCCCC3)cc2)cc1 (stereo not given) do in these assays?
MCF10A rerep: 14.6µM*; SW480 rereplic: inconclusive; ELG1 DNA repair: 17.4%

How did CCN(CC(=O)NCc1ccc(F)cc1)Cc1nc2ccccc2c(=O)[nH]1 do in these assays?
RORgamma inh: 3.98µM*; MCF10A rerep: 0.2%; SW480 rereplic: 4.3%; ELG1 DNA repair: -29.3%; VP16 counter: 10µM*

Results for Cc1ccc2nc(N3CCN(C(=O)CCC(=O)O)CC3)nc(-c3ccccc3)c2c1 ?
RORgamma inh: 5.6%; MCF10A rerep: 20.6µM*; SW480 rereplic: 14.3%; ELG1 DNA repair: -0.3%; VP16 counter: 0.0%

Results for Cc1cnc(NC(=O)Cc2ccc(Br)cc2)s1 ?
RORgamma inh: -3.4%; MCF10A rerep: -11.1%; SW480 rereplic: 5.5%; ELG1 DNA repair: 11.0%; VP16 counter: 1.6%

Results for CCN(CC)c1ccc(/C=N/NC(=O)c2c(Cl)cnn2C)c(O)c1 ?
RORgamma inh: 18.0%; MCF10A rerep: 11.6µM*; SW480 rereplic: inconclusive; ELG1 DNA repair: inconclusive; VP16 counter: -9.8%

Results for COc1ccc(-n2c(COc3ccc(C)cc3)n[nH]c2=S)cc1 ?
RORgamma inh: 5.62µM*; MCF10A rerep: -9.1%; SW480 rereplic: 4.4%; ELG1 DNA repair: 14.2%; VP16 counter: 7.08µM*

How did CC(C)C[C@H](NC(=O)[C@@H]1CCC(=O)N1)C(=O)N[C@@H](Cc1ccc(O)cc1)C(=O)N[C@@H](CCC(=O)O)C(=O)N[C@@H](CC(N)=O)C(=O)N[C@@H](CCCCN)C(=O)N1CCC[C@H]1C(=O)N[C@@H](CCCN=C(N)N)C(=O)N[C@@H](CCCN=C(N)N)C(=O)N1CCC[C@H]1C(=O)N[C@@H](Cc1ccc(O)cc1)C(=O)O do in these assays?
RORgamma inh: 7.1%; VP16 counter: -1.1%

How did CCOc1ccc2[nH]c(=O)c(CN(Cc3ccccc3OC)C(=O)c3ccccc3)cc2c1 do in these assays?
RORgamma inh: -13.1%; MCF10A rerep: 20.6µM*; SW480 rereplic: inconclusive; ELG1 DNA repair: inconclusive; VP16 counter: -6.3%

How did Cn1c(NCc2ccco2)nc2c1c(=O)n(Cc1ccc(Br)cc1)c(=O)n2C do in these assays?
RORgamma inh: 29.4%; MCF10A rerep: -6.4%; SW480 rereplic: 1.4%; ELG1 DNA repair: 18.4µM*; VP16 counter: -11.3%

Results for COc1cc(CO)ccc1OCC(=O)N1CCc2ccccc21 ?
RORgamma inh: 2.51µM*; MCF10A rerep: 1.3%; SW480 rereplic: -1.8%; ELG1 DNA repair: 16.4%; VP16 counter: inconclusive

How did O=C(N/N=C/C(Br)=C/c1ccccc1)c1cc(-c2ccco2)[nH]n1 do in these assays?
RORgamma inh: inconclusive; MCF10A rerep: 7.31µM*; SW480 rereplic: 18.8%; ELG1 DNA repair: -7.7%; VP16 counter: inconclusive

How did CC(=O)N/C(=C\c1ccccc1)C(=O)OCC(=O)N(C)C1CCCCC1 do in these assays?
RORgamma inh: 10.2%; MCF10A rerep: -86.2%; SW480 rereplic: inconclusive; ELG1 DNA repair: -2.1%; VP16 counter: 0.1%

What do the screens show for `Cc1ccc2[nH]c3c(=S)nc[nH]c3c2c1`?
RORgamma inh: 12.6µM*; MCF10A rerep: 1.3%; SW480 rereplic: 17.9%; ELG1 DNA repair: inconclusive; VP16 counter: inconclusive

How did Cn1c(=O)[nH]c(=O)c2c1nc(CN1CCN(c3cccc(Cl)c3)CC1)n2Cc1ccccc1Cl do in these assays?
RORgamma inh: 0.1%; MCF10A rerep: 8.5%; SW480 rereplic: -11.3%; ELG1 DNA repair: 0.5%; VP16 counter: -2.0%

High-throughput results from PubChem.
